Structures can show the parent of a compound that is named as a salt.
The compounds below were run on Salmonella enterica typhimurium (assay: growth AUC normalised to DMSO control (fraction of control); higher = less growth inhibition, active = hit call of the paper). Conditions: 20 µM;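 active = AUC significantly below DMSO controls by Student t-fit with adjusted P under 0.01; inactive = not significantly reduced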.
Method in brief: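 Pathogens were passaged twice under anaerobic conditions, then inoculated into pre-reduced mGAM plates at a starting OD578 of 0.01, with compound at 20 μM and 1% DMSO, and sealed with breathable membranes. For Haemophilus parainfluenzae, the medium was supplemented with hemin and NAD. OD578 was read every hour for 24 h in three biological replicates. Growth-curve AUC was calculated by the trapezoidal rule up to the exponential-to-stationary transition and normalised to DMSO controls on the same plate.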

Compound | growth AUC normalised to DMSO control
Cc1ccc(-c2cc(C(F)(F)F)nn2-c2ccc(S(N)(=O)=O)cc2)cc1 [Celecoxib] | 1.01 (inactive)
CCCN(CCC)C(=O)C(CCC(=O)O)NC(=O)c1ccccc1 (stereo not given) [Proglumide] | 1.01 (inactive)
Clc1ccc(C(c2ccccc2Cl)C(Cl)Cl)cc1 (stereo not given) [Mitotane] | 1 (inactive)
CCc1c(C)[nH]c2c1C(=O)C(CN1CCOCC1)CC2 (stereo not given) [Molindone hydrochloride] | 1 (inactive)
OC(CCN1CCCCC1)(c1ccccc1)C1CC2C=CC1C2 (stereo not given) [Biperiden hydrochloride] | 0.987 (inactive)
CC(COc1ccccc1)N(CCCl)Cc1ccccc1 (stereo not given) [Phenoxybenzamine hydrochloride] | 1.01 (inactive)
Nc1ccc(/N=N/c2ccccc2)c(N)n1 [Phenazopyridine hydrochloride] | 0.969 (inactive)
N=C(N)NS(=O)(=O)c1ccc(N)cc1 [Sulfaguanidine] | 1.01 (inactive)
COc1ccc(/C=C/C(=O)Nc2ccccc2C(=O)O)cc1OC [Tranilast] | 0.999 (inactive)
C=C1/C(=C\C=C2/CCC[C@]3(C)[C@@H]([C@H](C)/C=C/[C@@H](O)C4CC4)CC[C@@H]23)C[C@@H](O)C[C@@H]1O [Calcipotriene] | 0.987 (inactive)
C[N+](C)(CCOc1ccccc1)Cc1ccccc1.O=C([O-])c1cc2ccccc2cc1O [Bephenium hydroxynaphthoate] | 1.05 (inactive)
COc1c(N2C[C@@H]3CCCN[C@@H]3C2)c(F)cc2c(=O)c(C(=O)O)cn(C3CC3)c12 [Moxifloxacin] | 0.00585 (active)
C[N+](C)(C)CCOC(N)=O [Carbachol chloride] | 1.03 (inactive)
COCCOC(=O)C1=C(C)NC(C)=C(C(=O)OC/C=C/c2ccccc2)C1c1cccc([N+](=O)[O-])c1 (stereo not given) [Cilnidipine] | 1.01 (inactive)
CCc1cc(C(N)=S)ccn1 [Ethionamide] | 0.991 (inactive)
CCOC(=O)n1ccn(C)c1=S [Carbimazole] | 0.98 (inactive)
CN(C)CCC[C@@]1(c2ccc(F)cc2)OCc2cc(C#N)ccc21 [Escitalopram oxalate] | 1 (inactive)
COc1ccc2[nH]c([S+]([O-])Cc3ncc(C)c(OC)c3C)nc2n1 (stereo not given) [Tenatoprazole] | 0.988 (inactive)
CC1CCc2cc(F)cc3c(=O)c(C(=O)O)cn1c23 (stereo not given) [Flumequine] | 0.00993 (active)
CCn1cc(C(=O)O)c(=O)c2cc(F)c(N3CCNCC3)cc21 [Norfloxacin] | 0.00731 (active)

Compound | growth AUC normalised to DMSO control
Nc1ccc(S(=O)(=O)c2ccc(N)cc2)cc1 [Dapsone] | 0.982 (inactive)
CC(C)(C)NCC(O)COc1cccc2c1CC(O)C(O)C2 (stereo not given) [Nadolol] | 0.99 (inactive)
COc1c2occc2c(OC)c2c(=O)cc(C)oc12 [Khellin] | 1 (inactive)
COc1cc(C(=O)NS(=O)(=O)c2ccccc2C)ccc1Cc1cn(C)c2ccc(NC(=O)OC3CCCC3)cc12 [Zafirlukast] | 0.961 (inactive)
NS(=O)(=O)c1cc2c(cc1Cl)NCNS2(=O)=O [Hydrochlorothiazide] | 1.02 (inactive)
CC(=O)O[C@H]1C[C@@H]2CC[C@@H]3[C@H](CC[C@@]4(C)[C@H]3C[C@H]([N+]3(C)CCCCC3)[C@@H]4OC(C)=O)[C@@]2(C)C[C@@H]1N1CCCCC1 [Vecuronium bromide] | 1.01 (inactive)
CC(=O)OCC(=O)[C@@]1(O)CC[C@H]2[C@@H]3CCC4=CC(=O)CC[C@]4(C)[C@@]3(F)[C@@H](O)C[C@@]21C [Fludrocortisone acetate] | 0.995 (inactive)
CC1(C)S[C@@H]2[C@H](NC(=O)[C@H](NC(=O)N3CCNC3=O)c3ccccc3)C(=O)N2[C@H]1C(=O)O [Azlocillin sodium salt] | 0.766 (active)
C[C@@](Cc1ccc(O)c(O)c1)(NN)C(=O)O [Carbidopa] | 0.994 (inactive)
C[C@H]1O[C@H](O[C@H]2[C@H](O)[C@@H](O)[C@@H](O[C@@H]([C@H](O)[C@@H](O)C=O)[C@H](O)CO)O[C@@H]2CO)[C@H](O)[C@@H](O)[C@@H]1N[C@H]1C=C(CO)[C@@H](O)[C@H](O)[C@H]1O [Acarbose] | 1.04 (inactive)
O=C(O)CCC(=O)c1ccc(-c2ccccc2)cc1 [Fenbufen] | 0.999 (inactive)
CN1CCC[C@@H]1CCO[C@](C)(c1ccccc1)c1ccc(Cl)cc1 [Clemastine fumarate] | 0.999 (inactive)
CN(C)CCOC(C)(c1ccccc1)c1ccccn1 (stereo not given) [Doxylamine succinate] | 0.982 (inactive)
CC(=O)N(O)CCCCCNC(=O)CCC(=O)N(O)CCCCCNC(=O)CCC(=O)N(O)CCCCCN [Deferoxamine mesylate] | 1.03 (inactive)
C[C@]12CCC(=O)C=C1CC[C@@H]1[C@@H]2[C@@H](O)C[C@@]2(C)[C@H]1CC[C@]2(O)C(=O)CO [Hydrocortisone] | 0.983 (inactive)
CN(C)CC/C=C1\c2ccccc2CSc2ccccc21 [Dosulepin hydrochloride] | 0.992 (inactive)
CN1CCN(CCCN2c3ccccc3Sc3ccc(S(=O)(=O)N(C)C)cc32)CC1 [Thioproperazine dimesylate] | 0.999 (inactive)
CO[C@H]1C[C@H](O[C@H]2[C@H](C)[C@@H](O[C@@H]3O[C@H](C)C[C@H](N(C)C)[C@H]3OC(C)=O)[C@@H](C)C[C@@]3(CO3)C(=O)[C@H](C)[C@@H](OC(C)=O)[C@@H](C)[C@@H](C)OC(=O)[C@@H]2C)O[C@@H](C)[C@@H]1OC(C)=O [Troleandomycin] | 0.998 (inactive)
Cc1cnc(C(=O)O)c[n+]1[O-] [Acipimox] | 0.983 (inactive)
COc1ccc(-c2cc(=O)c3c(O)cc(O[C@@H]4O[C@H](CO[C@@H]5O[C@@H](C)[C@H](O)[C@@H](O)[C@H]5O)[C@@H](O)[C@H](O)[C@H]4O)cc3o2)cc1O [Diosmin] | 0.988 (inactive)
